# “And” between values parts separate entries of the source, which are not always exact repeats. Identical values can stand only once. About 83,000 compounds went through this panel and 20% of them were active in at least one assay; those are over-represented in the sample as a whole.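 Assay: single dose, 48 h. Readout: percent growth (0 = no net growth; negative = cell death). Active: <10.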 The source made the active and inactive calls.
# How the values were obtained:
# Assay in all cases: NCI-60 one-dose screen, 48 h (100 = growth as untreated, 0 = no growth, -100 = all killed)
# UO-31 renal = test system: UO-31 renal
# TK-10 renal = test system: TK-10 renal
# ACHN renal = test system: ACHN renal
# CAKI-1 renal = test system: CAKI-1 renal
# A498 renal = test system: A498 renal
# HL-60(TB) leukemia = test system: HL-60(TB) leukemia
# MOLT-4 leukemia = test system: MOLT-4 leukemia
# SR leukemia = test system: SR leukemia
# RPMI-8226 leukemia = test system: RPMI-8226 leukemia
# OVCAR-8 ovarian = test system: OVCAR-8 ovarian
# OVCAR-5 ovarian = test system: OVCAR-5 ovarian
# OVCAR-4 ovarian = test system: OVCAR-4 ovarian
# SK-OV-3 ovarian = test system: SK-OV-3 ovarian
# IGROV1 ovarian = test system: IGROV1 ovarian
# OVCAR-3 ovarian = test system: OVCAR-3 ovarian
# HS 578T breast = test system: HS 578T breast
# NCI/ADR-RES ovarian = test system: NCI/ADR-RES ovarian
# T-47D breast = test system: T-47D breast
# BT-549 breast = test system: BT-549 breast
# MDA-MB-435 melanoma = test system: MDA-MB-435 melanoma
smiles,measurement,setting,value
Oc1cccc2cccnc12,growth,UO-31 renal; 10 µM unless noted,74.2% (inactive) and 94.4% (inactive) and 80.2% (inactive)
same,growth,TK-10 renal; 10 µM,113% (inactive) and 98.5% (inactive) and 104% (inactive)
same,growth,ACHN renal; 10 µM unless noted,83.5% (inactive) and 117% (inactive) and 96% (inactive)
same,growth,CAKI-1 renal; 10 µM unless noted,103% (inactive) and 100% (inactive) and 107% (inactive)
same,growth,A498 renal; 10 µM unless noted,137% (inactive) and 99.4% (inactive) and 83.7% (inactive)
same,growth,HL-60(TB) leukemia; 10 µM unless noted,98.8% (inactive) and 114% (inactive) and 78.2% (inactive)
same,growth,MOLT-4 leukemia; 10 µM unless noted,60.2% (inactive) and 110% (inactive) and 97.8% (inactive)
same,growth,SR leukemia; 10 µM unless noted,40.1% (inactive) and 105% (inactive) and 57.7% (inactive)
same,growth,RPMI-8226 leukemia; 10 µM unless noted,84% (inactive) and 97.1% (inactive)
same,growth,OVCAR-8 ovarian; 10 µM,81.9% (inactive) and 101% (inactive) and 105% (inactive)
same,growth,OVCAR-5 ovarian; 10 µM unless noted,89.4% (inactive)
same,growth,OVCAR-4 ovarian; 10 µM unless noted,60.6% (inactive) and 120% (inactive) and 114% (inactive)
same,growth,SK-OV-3 ovarian; 10 µM unless noted,107% (inactive) and 97.8% (inactive) and 99.9% (inactive)
same,growth,IGROV1 ovarian; 10 µM unless noted,120% (inactive) and 118% (inactive) and 104% (inactive)
same,growth,OVCAR-3 ovarian; 10 µM unless noted,-6.09% (active) and 105% (inactive) and 104% (inactive)
same,growth,HS 578T breast; 10 µM unless noted,116% (inactive) and 101% (inactive)
same,growth,NCI/ADR-RES ovarian; 10 µM unless noted,83% (inactive) and 108% (inactive) and 114% (inactive)
same,growth,T-47D breast; 10 µM unless noted,29% (inactive) and 95.8% (inactive) and 97.9% (inactive)
same,growth,BT-549 breast; 10 µM unless noted,106% (inactive) and 113% (inactive) and 101% (inactive)
same,growth,MDA-MB-435 melanoma; 10 µM unless noted,101% (inactive) and 110% (inactive) and 119% (inactive)
S=C(SSC(=S)N1CCCCC1)N1CCCCC1,growth,UO-31 renal; 10 µM,102% (inactive)
same,growth,UO-31 renal; 100 µM,-12.3% (active)
same,growth,TK-10 renal; 10 µM,109% (inactive)
same,growth,TK-10 renal; 100 µM,-61.8% (active)
same,growth,ACHN renal; 10 µM,106% (inactive)
same,growth,ACHN renal; 100 µM,-51% (active)
same,growth,CAKI-1 renal; 10 µM,95.6% (inactive)
same,growth,CAKI-1 renal; 100 µM,-77.7% (active)
same,growth,A498 renal; 10 µM,105% (inactive)
same,growth,A498 renal; 100 µM,72.4% (inactive)
same,growth,HL-60(TB) leukemia; 10 µM,86.4% (inactive)
same,growth,HL-60(TB) leukemia; 100 µM,14.7% (inactive)
same,growth,MOLT-4 leukemia; 10 µM,85% (inactive)
same,growth,MOLT-4 leukemia; 100 µM,0.424% (active)
same,growth,SR leukemia; 10 µM,86.2% (inactive)
same,growth,SR leukemia; 100 µM,-8.68% (active)
same,growth,RPMI-8226 leukemia; 10 µM,105% (inactive)
same,growth,RPMI-8226 leukemia; 100 µM,-44.7% (active)
same,growth,OVCAR-8 ovarian; 10 µM,92.4% (inactive)
same,growth,OVCAR-8 ovarian; 100 µM,-43.4% (active)
same,growth,OVCAR-5 ovarian; 10 µM,114% (inactive)
same,growth,OVCAR-5 ovarian; 100 µM,-85.8% (active)
same,growth,OVCAR-4 ovarian; 10 µM,85.2% (inactive)
same,growth,OVCAR-4 ovarian; 100 µM,-51.1% (active)
same,growth,SK-OV-3 ovarian; 10 µM,110% (inactive)
same,growth,SK-OV-3 ovarian; 100 µM,45.7% (inactive)
same,growth,IGROV1 ovarian; 10 µM,99.5% (inactive)
same,growth,IGROV1 ovarian; 100 µM,50.2% (inactive)
same,growth,OVCAR-3 ovarian; 10 µM,105% (inactive)
same,growth,OVCAR-3 ovarian; 100 µM,-68.7% (active)
same,growth,HS 578T breast; 10 µM,111% (inactive)
same,growth,HS 578T breast; 100 µM,59.7% (inactive)
same,growth,NCI/ADR-RES ovarian; 10 µM,97.7% (inactive)
same,growth,NCI/ADR-RES ovarian; 100 µM,2.3% (active)
same,growth,T-47D breast; 10 µM,100% (inactive)
same,growth,T-47D breast; 100 µM,-28.4% (active)
same,growth,BT-549 breast; 10 µM,92% (inactive)
same,growth,BT-549 breast; 100 µM,-1.94% (active)
same,growth,MDA-MB-435 melanoma; 10 µM,99.3% (inactive)
same,growth,MDA-MB-435 melanoma; 100 µM,-30.9% (active)
CN1CCN(c2ccc([N+](=O)[O-])c3no[n+]([O-])c23)CC1,growth,UO-31 renal; 10 µM unless noted,-48.4% (active)
same,growth,TK-10 renal; 10 µM,-95.4% (active)
same,growth,ACHN renal; 10 µM unless noted,-84% (active)
same,growth,CAKI-1 renal; 10 µM unless noted,-75.2% (active)
same,growth,A498 renal; 10 µM unless noted,-34.8% (active)
same,growth,HL-60(TB) leukemia; 10 µM unless noted,-42.4% (active)
same,growth,MOLT-4 leukemia; 10 µM unless noted,-46% (active)
same,growth,RPMI-8226 leukemia; 10 µM unless noted,-36.6% (active)
same,growth,OVCAR-8 ovarian; 10 µM,-92.7% (active)
same,growth,OVCAR-5 ovarian; 10 µM unless noted,-15.2% (active)
same,growth,OVCAR-4 ovarian; 10 µM unless noted,-91.8% (active)
same,growth,SK-OV-3 ovarian; 10 µM unless noted,-97.9% (active)
same,growth,IGROV1 ovarian; 10 µM unless noted,-71.5% (active)
same,growth,OVCAR-3 ovarian; 10 µM unless noted,-88.8% (active)
same,growth,HS 578T breast; 10 µM unless noted,-12% (active)
same,growth,NCI/ADR-RES ovarian; 10 µM unless noted,-33.1% (active)
same,growth,T-47D breast; 10 µM unless noted,-56.5% (active)
same,growth,BT-549 breast; 10 µM unless noted,-64.6% (active)
same,growth,MDA-MB-435 melanoma; 10 µM unless noted,-82.2% (active)
O=C(O)c1ccccc1.[Ag],growth,HL-60(TB) leukemia; 10 µM unless noted,113% (inactive)
COC1=C(C)C(=O)C2=C(C1=O)C(CO)N1C(C#N)C3CC4C(C1C2N1CCOC41)N3C (stereo unspecified),growth,TK-10 renal; 10 µM,-28.8% (active)
same,growth,ACHN renal; 10 µM unless noted,-9.01% (active)
same,growth,CAKI-1 renal; 10 µM unless noted,-23.1% (active)
same,growth,A498 renal; 10 µM unless noted,-67.7% (active)
same,growth,HL-60(TB) leukemia; 10 µM unless noted,-33.9% (active)
same,growth,MOLT-4 leukemia; 10 µM unless noted,-2.61% (active)
same,growth,SR leukemia; 10 µM unless noted,-19.5% (active)
same,growth,RPMI-8226 leukemia; 10 µM unless noted,-41.3% (active)
same,growth,OVCAR-5 ovarian; 10 µM unless noted,11.1% (inactive)
same,growth,SK-OV-3 ovarian; 10 µM unless noted,42.4% (inactive)
same,growth,OVCAR-3 ovarian; 10 µM unless noted,-18.7% (active)
same,growth,HS 578T breast; 10 µM unless noted,-55.2% (active)
same,growth,NCI/ADR-RES ovarian; 10 µM unless noted,-21.4% (active)
same,growth,T-47D breast; 10 µM unless noted,-16.8% (active)
same,growth,BT-549 breast; 10 µM unless noted,-64.3% (active)
same,growth,MDA-MB-435 melanoma; 10 µM unless noted,-64.2% (active)
Oc1ccc(Cl)cc1Sc1cc(Cl)ccc1O,growth,HL-60(TB) leukemia; 10 µM unless noted,81.8% (inactive)
CC[C@@]1(O)C[C@H](OC2CC(N(C)C)C(O)C(C)O2)c2c(O)c3c(c(O)c2[C@H]1OC1CC(N(C)C)C(O)C(C)O1)C(=O)c1cccc(O)c1C3=O (stereo partly specified),growth,UO-31 renal; 10 µM unless noted,-33.9% (active)
same,growth,TK-10 renal; 10 µM,-24.9% (active)
same,growth,ACHN renal; 10 µM unless noted,-31% (active)
same,growth,CAKI-1 renal; 10 µM unless noted,-9.18% (active)
same,growth,A498 renal; 10 µM unless noted,-68% (active)
same,growth,HL-60(TB) leukemia; 10 µM unless noted,-34.3% (active)
same,growth,MOLT-4 leukemia; 10 µM unless noted,-10.5% (active)
same,growth,SR leukemia; 10 µM unless noted,-7.1% (active)
same,growth,RPMI-8226 leukemia; 10 µM unless noted,-50.6% (active)
same,growth,OVCAR-5 ovarian; 10 µM unless noted,-21% (active)
same,growth,OVCAR-4 ovarian; 10 µM unless noted,-57.2% (active)
same,growth,SK-OV-3 ovarian; 10 µM unless noted,24.2% (inactive)
same,growth,IGROV1 ovarian; 10 µM unless noted,-71% (active)
same,growth,OVCAR-3 ovarian; 10 µM unless noted,1.09% (active)
same,growth,HS 578T breast; 10 µM unless noted,-38.5% (active)
same,growth,NCI/ADR-RES ovarian; 10 µM unless noted,-12.7% (active)
same,growth,T-47D breast; 10 µM unless noted,1.62% (active)
same,growth,BT-549 breast; 10 µM unless noted,-61.3% (active)
same,growth,MDA-MB-435 melanoma; 10 µM unless noted,-86% (active)
